# Tests used:
# Assay in all cases: PBM binding z-score (relative to random genomic background probes); higher = stronger binding; sequences stand for … in GC…GCGATTGACAGCGTAGAATGAAGG
# [1] = system: FXR:RXRa (NR concentration 270 nM, RXRa partner concentration 90 nM)
# Method in brief: (§1)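 Custom Agilent 4×180K protein-binding microarrays carried double-stranded probes. Their 34-nt variable regions held direct-repeat seeds, single-nucleotide variants, half-site ablations and random human genomic background sequences. Arrays were incubated 1 h with ligand-free nuclear receptor dimers in PBS pH 7.4, 2% milk, 0.02% Triton X-100, 1 mM DTT, 0.2 mg/mL BSA and 0.4 mg/ml salmon testes DNA. Antibodies against each partner (one per run) detected binding, and scanned fluorescence was regression-normalized. Binding z-scores use random background probes as reference.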
# [2] = system: LXRa:RXRa (NR concentration 270 nM, RXRa partner concentration 90 nM)
# Method in brief: as §1
# [3] = system: LXRa homodimer (NR concentration 270 nM)
# Method in brief: as §1
# [4] = system: LXRb:RXRa (NR concentration 270 nM, RXRa partner concentration 90 nM)
# Method in brief: as §1
# [5] = system: LXRb homodimer (NR concentration 270 nM)
# Method in brief: as §1
# [6] = system: PPARa:RXRa (NR concentration 270 nM, RXRa partner concentration 90 nM)
# Method in brief: as §1
# [7] = system: PPARg:RXRa (NR concentration 180 nM, RXRa partner concentration 90 nM)
# Method in brief: as §1
# [8] = system: PPARg:RXRa 270nM:90nM, anti-RXR (NR concentration 270 nM, RXRa partner concentration 90 nM)
# Method in brief: as §1
# [9] = system: PPARg:RXRa 30nM:10nM, anti-RXR (NR concentration 30 nM, RXRa partner concentration 10 nM)
# Method in brief: as §1
# [10] = system: PPARg:RXRa 90nM:30nM, anti-RXR (NR concentration 90 nM, RXRa partner concentration 30 nM)
# Method in brief: as §1
Sequence,PBM binding z-score [1],PBM binding z-score [2],PBM binding z-score [3],PBM binding z-score [4],PBM binding z-score [5],PBM binding z-score [6],PBM binding z-score [7],PBM binding z-score [8],PBM binding z-score [9],PBM binding z-score [10]
GGAACGAGGGCATTCGAGTTGATAGAATGGCGAT,1.44,1.37,-0.262,0.195,-0.719,1.27,0.965,0.758,0.0506,0.303
ATATGTAGCTTAGCTGGGGTCATTCAGACTAGGC,3.34,3.44,1.49,4.21,0.639,4.15,1.15,2.3,0.587,1.59
CGAACTAGGTCAGAACAGGAGAGTGAAGGATGAT,0.927,0.589,-0.174,0.371,-0.252,3.11,5.25,4.6,1.34,3.7
ATCTCTACGTAAAAGTTCAGTGAATCCCGAGGAT,0.535,1.12,1.27,0.881,1.33,0.835,0.595,1.55,0.654,1.25
CCTGGTAGGTCATGGTCAGCTAATCTACAGTATG,3.94,3.15,0.527,2.3,0.0201,4.05,4.22,4.12,1.32,3.01
CCTGCTAAGTCAATGGTCAGCTAAAGCAGCTCGC,-0.665,-0.355,-0.545,-0.517,-0.617,-0.254,-0.271,0.314,-0.862,0.0482
TCATATTGGTAAAGGTGAAAGTCGAACGATATGA,0.751,1.1,-0.299,1.19,0.0352,2.58,1.89,3.8,3.95,3.9
CAAACTGGGTCAAGAGGTCAAAGTCCGCTTCCCG,6.73,6.26,5.68,5.53,1.32,6.47,9.59,8.33,7.11,8.47
ATATGTAGGTTAGCTGGGGTCAATCAGACTAGGC,4.21,5.44,1.4,4.65,1.47,5.14,5.84,5.34,2.61,4.68
CGGCCAAGGTCAAGGTCAGTGAAAGAGACTCGAA,7.61,5.58,0.407,4.63,0.323,6.12,6.44,6.23,2.33,4.85
TCTAGTTGGTCACGCAGGTCACACACGACGGGTA,1.94,1.98,1.08,2.09,0.279,2.87,2.09,2.99,3.37,2.92
CGTCAAAGCTCAAGGTAACGTAACAGAAAGCAGC,-0.214,-0.485,-0.372,-0.335,-0.863,-0.0672,0.521,-0.193,0.0179,0.133
TCTTTTAGATCAACAGGAGGTTAAGAAAGATCGA,1.27,1.43,0.248,1.57,0.898,1.55,0.2,2.27,3.57,3.17
CGTCCAAGGTCCAAGGTCAGTGAAGAGATGACGG,1.55,1.08,0.179,1.1,-0.433,2.37,1.65,2.35,0.473,1.66
AATACAGGGTCACTAGGCCAGGGTAGGTACGAAT,5.78,4.57,1.02,3.79,0.895,5.76,7.68,6.2,3.37,5.35
AGAATGAGGTTATACGTACATCAGGGAAGAAAGT,2.3,2.05,0.00405,1.58,0.14,3.24,2.46,2.42,0.777,1.66
TCTTGTAGAGCAATAGAGGTTAAGAAAGTGCGCT,0.316,2.34,0.104,1.18,-0.745,1.92,0.157,1.31,1.69,1.55
GCATGTAGGTAATACAAGGTGAAAGTCCGATTGT,0.127,1.13,0.162,0.172,-0.45,1.62,1.34,1.52,0.458,0.981
CGAACTAGGTCATAGACAGGACAGTGAATAGTAA,3.32,2.16,0.422,1.64,-0.534,4.33,7.56,6.26,3.94,5.68
CCTTACGGGACACTGACAGGTTATAGCATTTGGA,-0.0808,-0.0885,0.186,0.0675,-0.248,-0.0851,0.499,-0.397,0.123,-0.284
ACTAGTTGGGCAGCTGAGGTCACACACAATTCGG,2.42,2.48,1.5,2.74,0.155,3.31,1.34,1.8,0.192,1.26
CCTACTGGGCCATTCAGACGTCATTGATCATATG,-0.301,-0.532,-0.873,-0.449,-0.437,0.168,0.616,0.206,0.0211,0.147
CGAACTAGGTCATGCAGGACAGTGAATACATTGA,3.87,2.17,0.149,1.88,-0.2,4.66,7.65,6.21,3.69,5.66
CAAACTAGGTTACAGAGGTCAAAGTCCGTGCGTA,6.15,6.43,7.09,5.72,2.18,5.82,7.94,7.19,5.19,6.82
